A selection: hits, their analogues and other compounds. The true share with any hit is near 3.2%.
PrPC surface inh: inhibitors of human cell surface prion protein PrPC, primary screen, cell-based, TR-FRET. Major prion protein (Homo sapiens), P04156. TR-FRET read-out. inhibition, % at 13.8 µM. 0.43% of 370,000 active. AID 720596, 2013; in the data active = inhibition above about 24%; note: 0% = median of the test wells and 100% = reference compound wells
TcdB inh: TcdB glycohydrolase inhibitors, primary screen, biochemical, single point, plate reader. Toxin B (Clostridioides difficile), P18177. TcdB glycohydrolase enzymatic assay. inhibition, % at 9.99 µM. 0.24% of 350,000 active; in the data active = inhibition above about 10%
FBA Mtb inh: Mtb FBA enzyme inhibitors, primary screen, biochemical, fluorescence, strain H37Rv; Fructose-bisphosphate aldolase (Mycobacterium tuberculosis (strain ATCC 25618 / H37Rv)), …; purified M. tuberculosis FBA, fluorescence read-out; inhibition, % at 1 µM; 2.3% of 360,000 active; AID 588726, 2011; in the data active = inhibition above about 27%;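 note: 0% = vehicle and 100% = reference inhibitor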
Target sequence (P9WQA3 whole entry, looked up): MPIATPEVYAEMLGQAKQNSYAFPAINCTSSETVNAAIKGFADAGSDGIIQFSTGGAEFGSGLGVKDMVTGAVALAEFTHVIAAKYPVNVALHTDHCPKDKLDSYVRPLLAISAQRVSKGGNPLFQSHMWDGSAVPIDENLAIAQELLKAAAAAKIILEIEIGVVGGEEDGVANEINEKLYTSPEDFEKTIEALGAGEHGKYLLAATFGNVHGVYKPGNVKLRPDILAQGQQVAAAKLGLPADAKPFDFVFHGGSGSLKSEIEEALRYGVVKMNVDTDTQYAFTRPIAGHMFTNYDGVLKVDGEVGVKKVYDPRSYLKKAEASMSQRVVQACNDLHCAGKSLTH
GDH-TPI counter: GDH-TPI coupling enzyme inhibitors, primary screen, artefact control for M. tuberculosis FBA inhibitor project, biochemical, absorbance, full deck; inhibition, % at 4.8 µM; GDH-TPI coupled enzyme counterscreen, NADH absorbance; 1.2% of 360,000 active; AID 588335, 2011; in the data active = inhibition above about 30%;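 note: 0% = DMSO wells and 100% = wells lacking the enzyme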
Y pestis TopoI: Yersinia pestis topoisomerase I inhibitors, primary screen, biochemical, cleavage product accumulation, plate reader, single point. Y. pestis Topo-I cleavage product accumulation. activity, % at 10 µM. 0.064% of 360,000 active; in the data active = activity above about 50%, passing the limit was not always enough
* hit, by the source's call; · = no result shown; + = active, no number.

SMILES | PrPC surface inh | TcdB inh | FBA Mtb inh | GDH-TPI counter | Y pestis TopoI
CCOCCCNc1ncnc2c1[nH]c1ccccc12 | 13 | · | 22 | -2 | 3
O=C1CC2(CCN(C(=O)C3CC(=O)N(c4ccccc4)C3)CC2)Oc2ccccc21 (stereo unspecified) | -6 | 1 | 12 | 6 | 13
CN(C)N=Nc1nc2c([nH]1)c(=O)n(C)c(=O)n2C | 1 | 5 | -1 | 19 | -14
CC(=O)Nc1ccc2c(c1)C(=O)N(C)[C@@H]1CC[C@H](CC(=O)NCc3ccc(F)cc3)O[C@@H]1CO2 | · | 1 | · | · | ·
COc1ccc2nc(/C=N/NC(=O)CCNC(=O)OC(C)(C)C)ccc2c1 | -14 | 1 | 69* | 52* | 6
Cc1nc2c(oc3ccccc32)c(=O)o1 | 3 | · | -1 | -7 | 4
COc1cc(/C=N/NC(=O)c2cc(-c3ccc4c(c3)OCO4)n[nH]2)ccc1O | -3 | 2 | -3 | 39* | -12
COc1cc(/C=N/Nc2cc(C)nc(NS(=O)(=O)c3ccccc3)n2)ccc1O | -3 | 2 | 0 | 54* | -2
CN(C)c1ccc(/C=N\NC(=O)c2ccc(Cn3cc(Cl)cn3)cc2)cc1 | 16 | · | 0 | 35* | 26
N/C(=N\N=C\c1ccc(O)cc1O)N[N+](=O)[O-] | -4 | · | 1 | 36* | -1
O=C(N/N=C/c1ccc(OCc2ccccc2)cc1)c1ccco1 | 4 | 1 | -4 | 13 | -1
O=C(NCCN1C(=O)S/C(=C/c2cccnc2)C1=O)c1cccs1 | 5 | 1 | 0 | 32* | -8
CCOC(=O)Cc1csc(NC(=O)/C=C/c2ccc(Br)o2)n1 | -4 | 0 | -3 | 75* | 6
O=C(Nc1ccc(Cl)cc1)c1nc[nH]c1C(=O)NCCN(CCNC(=O)c1[nH]cnc1C(=O)Nc1ccc(Cl)cc1)CCNC(=O)c1[nH]cnc1C(=O)Nc1ccc(Cl)cc1 | · | · | 2 | -18 | 64*
CN1C2CCC1/C(=C\c1ccc(F)cc1)C(=O)/C2=C/c1ccc(F)cc1 | 7 | · | -2 | 23 | 0
CCCC(=O)Nc1ccc2c(c1)C(=O)N(C)C[C@@H](OC)[C@H](C)CN(Cc1cc(-c3ccccc3)on1)[C@H](C)CO2 | · | -1 | · | · | ·
Cc1ccc(S(=O)(=O)c2c(N)n(Cc3ccco3)c3nc4ccccc4nc23)cc1C | 6 | · | 91* | 40* | 29
C[C@H]1CN([C@@H](C)CO)C(=O)Cc2cc(NC(=O)CCC(F)(F)F)ccc2O[C@@H]1CN(C)Cc1ccccc1 | · | 0 | · | · | ·
Cc1cccc(NC(=O)/C(=C\c2cccs2)NC(=O)c2ccccc2)c1 | · | 1 | -1 | 34* | 1
COc1cc2cc(C(N)=O)c(N)nc2cc1OC | -3 | · | + | -2 | -13
CCC(=O)Nc1ccc(-c2nnc(-c3ccccc3)o2)cc1 | 2 | · | + | 1 | -1
C[C@H]1CN([C@@H](C)CO)C(=O)Cc2cc(NS(=O)(=O)c3ccc(F)cc3)ccc2O[C@@H]1CN(C)Cc1ccc(C(F)(F)F)cc1 | · | 1 | · | · | ·
Cc1noc(/C=C/N(C)C)c1S(=O)(=O)N1CCC(C(=O)Nc2ccc(Cl)cc2)CC1 | 0 | 3 | 0 | 28 | 14
CCOc1cc(NC(=S)NCC2CCCO2)c(OCC)cc1NC(=O)c1ccc(C)cc1 (stereo unspecified) | 2 | · | -1 | 0 | 2
COc1ccc(/C=N/NC(=O)c2cc(C3CC3)[nH]n2)cc1OC | -1 | -1 | -1 | 11 | -1
SMILES | PrPC surface inh | TcdB inh | FBA Mtb inh | GDH-TPI counter | Y pestis TopoI
Cc1cc(=O)oc2c3c(cc(OCC(=O)NCC(=O)O)c12)OC(C)(C)CC3 | 5 | 0 | + | 10 | 3
Cc1ccc(C2CC(c3ccccc3C)n3nc(N)nc3N2)cc1 (stereo unspecified) | -4 | 3 | 3 | -9 | -6
Cc1cc(NC(=O)c2ccccc2Cl)no1 | -4 | · | -1 | 3 | 4
O=C(NCc1ccc(Cl)cc1)c1ccccc1CCc1ccccc1 | -3 | · | 4 | 6 | -3
CC(C)NC(=S)N(C)C1(c2ccccc2Cl)CCCCC1=O (stereo unspecified) | 10 | · | 0 | -5 | -1
Cc1cccn2cc(-c3cccc(NC(=O)c4cccs4)c3)nc12 | 5 | 0 | 0 | 6 | 4
COc1ccc(CC(=O)N/N=C/c2ccc(-c3cccc(C(=O)O)c3)o2)cc1OC | -13 | -1 | 5 | 75* | 8
Cn1c(=O)c2cc(NC(=S)NCc3ccccc3F)ccc2n1Cc1ccccc1 | 11 | 1 | 18 | 10 | 25
COc1ccc(/C=N/NC(=O)c2nc(Cl)c(Cl)c(N)c2Cl)cc1COc1ccccc1F | -1 | · | 25 | 20 | 21
C/C(=N\NC(=O)c1cccc(C)c1)c1ccc(N2CCOCC2)cc1 | 6 | · | 4 | 34* | -2
Cc1ccc2occ(/C=N/O)c(=O)c2c1 | -1 | · | 1 | 1 | 3
COc1ccc(/C=C2/N=C(SC)NC2=O)cc1OC | -7 | 2 | -6 | 40* | -8
Cc1ccc(CNc2cnccn2)cc1 | 5 | · | 74* | 6 | -10
CC(=O)N(C)C[C@@H]1Oc2cc(-c3cncnc3)ccc2S(=O)(=O)N([C@H](C)CO)C[C@H]1C | · | -1 | · | · | ·
C[C@@H]1CCCCO[C@@H](CN(C)C(=O)c2ccccc2)[C@@H](C)CN([C@@H](C)CO)C(=O)c2cc(NS(=O)(=O)c3ccc(Cl)cc3)ccc2O1 | · | 1 | · | · | ·
O=C(O)CCn1c(-c2ccccn2)nc2ccccc21 | -3 | 0 | 27* | 0 | -2
Cc1cc(N2CCCC2=O)cc(C)c1S(=O)(=O)Nc1c(C)nn(C)c1C | 8 | 42* | -4 | -4 | -4
COc1cc(/C=N/NC(=O)C(=O)NCc2ccco2)cc(Br)c1O | 1 | 1 | -2 | 54* | 7
CCOc1cc2c(cc1/C=C/C(=O)O)OC(C)C2 (stereo unspecified) | 7 | 1 | 148* | -1 | 0
C[C@@H]1CN([C@@H](C)CO)C(=O)c2cc(C#CC(C)(C)O)cnc2O[C@H]1CN(C)C(=O)c1ccccc1F | · | 1 | · | · | ·
COc1ccc(N/C=C(\C#N)c2ccc(OCCCF)cc2)cc1 | 2 | 0 | -3 | 28 | 13
O=c1[nH]c2ccccc2nc1/C=C/c1ccc(F)cc1 | -5 | 0 | 9 | 8 | 4
COc1ccc(N=c2cc(-c3ccc(OC)cc3)oc3ccccc23)cc1 | -3 | · | 13 | 18 | 33
CCOC(=O)C1CCN(C(=O)CCc2c(C)nc3ncnn3c2C)CC1 | 0 | · | -5 | 8 | 1
O=C(N/N=C/c1ccc2ncccc2c1)c1cc(-c2cccs2)nc2ccccc12 | 7 | 0 | 14 | 39* | -7
COc1cccc(C(=O)NCC(=O)N2CCC3(CC2)NCCc2[nH]cnc23)c1OC | 6 | 2 | 7 | 51* | 3
COc1cccc(CNC(=O)CCC(=O)N2CCSc3ccccc32)c1OC | -2 | 4 | 2 | -11 | 10
